Assay [1] has as its target Glutathione peroxidase 1 (Homo sapiens) (UniProt P07203). Put plainly: Primary qHTS Assay for Inhibitors of Recombinant Selenoprotein Glutathione Peroxidase 1 (GPX1) (AID 1845191). For activity, negative = inhibition: % is set by controls: 0 for no effect and ±100 for the full control effect. Note: nearly all actives have a fitted effect of over 65% in size. A digest of the protocol: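 GR-coupled readout: NADPH consumption tracked by fluorescence, ex 340/em 450 nm, at t=0 and after 15 min at RT. Final mix 10 nM GPX1, 1 mM GSH, 0.5 mM CHP, 0.5 mM NADPH, 100 nM GR, 0.01% BSA, following 30 min enzyme–compound preincubation.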

In assay [2] the target is Phospholipid hydroperoxide glutathione peroxidase GPX4 (Homo sapiens) (UniProt P36969). Nature of the assay: Primary qHTS Assay for Inhibitors of Recombinant Selenoprotein Glutathione Peroxidase 4 (GPX4) (AID 1845192). For activity change, negative = inhibition: series mostly up to about 50 µM; % is set by controls: 0 for no effect and ±100 for the full control effect. Note: nearly all actives have a fitted effect of over 65% in size. Note: potency is the fitted concentration of half-maximal effect. A digest of the protocol:
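Steps: GPX4 plus compound, 30 min RT; add GR/GSH/NADPH master mix; start with cumene hydroperoxide; read 340/450 nm fluorescence at 0 and 15 min. Finals were 200 nM GPX4, 1 mM GSH, 0.5 mM CHP, 0.5 mM NADPH, 100 nM GR.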

The target in assay [3] is Luciferin 4-monooxygenase (Photinus pyralis) (UniProt P08659). Put plainly: Primary firefly luciferase (FLuc) qHTS assay for identification of artifact compounds. (AID 1845220).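 For activity change, negative = inhibition: series mostly up to about 54 µM; plate controls were DMSO vehicle for no effect and no enzyme for full effect.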 Note: nearly all actives have a fitted effect of over 60% in size. A digest of the protocol: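 D-luciferin and ATP (10 uM each, final) in Tris acetate buffer pH 7.6 were incubated with compounds for 15 min at room temperature. The reaction was started with 10 nM Photinus pyralis luciferase and luminescence read after 5 min. Percent inhibition was fitted to a 4-parameter Hill equation.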

Assay [4] is described as follows: Primary fluorescence-based thiol-reactive (MSTI) qHTS assay for identification of artifact compounds. (AID 1845221).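 For activity change, negative = thiol reactive: series mostly up to about 54 µM; thiol-reactive compounds lower the probe fluorescence signal.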 Note: nearly all actives have a fitted effect of over 65% in size. Note: potency is the fitted concentration of half-maximal effect. A digest of the protocol: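 MSTI probe at 4 uM final in 2% DMSO/PBS pH 7.4; compounds, 1 h at room temperature in dark. Fluorescence Ex/Em 525/598 nm, normalised to Acetyl-MSTI and MSTI, fitted to 4-parameter Hill.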
Assay [5] deals with Nanoluciferase (engineered Oplophorus gracilirostris luciferase). Put plainly: Primary Nanoluciferase (NLuc) qHTS assay for identification of artifact compounds. (AID 1845222).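 Note: series mostly up to about 54 µM; 0% = DMSO and -100% = no enzyme.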 A digest of the protocol: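 Diluted conditioned medium from NLuc-expressing S16 cells treated with compounds for 15 min at room temperature, then Nano-Glo substrate added; luminescence read after 5 min. Percent inhibition versus no-enzyme and DMSO controls fitted to 4-parameter Hill equation.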

Assay [6] is described as follows: Primary redox qHTS assay for identification of artifact compounds. (AID 1845223).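 Note: 0% = DMSO and 100% = reference compound.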 A digest of the protocol: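 Redox-cycling detection via DTT (250 uM final) oxidation coupled to Amplex Red (25 uM)/HRP (250 mU/mL) in HBSS. 15 min preincubation plus 30 min after DTT, room temperature. Ex/Em 525/598 nm; 4-parameter Hill fit against DMSO and 10 uM DA3003.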

Where “and” joins values, the source holds several entries; their conditions need not be identical. Equal values may be shown once. Results filed as inconclusive are left out. A structure can be active in one record and inactive in another. Calls of active or inactive are those of the source. Calls come from the whole dose curve; as a rule, active = well fitted curve in the direction sought with a large enough effect; inconclusive = small, poorly fitted or top-dose-only effect, or another doubt; inactive = no such curve, though single readings can be large; an effect the other way counts as inactive or inconclusive.

These results are taken from PubChem BioAssay (NCATS).

Chain of Glutathione peroxidase 1 (Homo sapiens) (P07203 whole entry, looked up): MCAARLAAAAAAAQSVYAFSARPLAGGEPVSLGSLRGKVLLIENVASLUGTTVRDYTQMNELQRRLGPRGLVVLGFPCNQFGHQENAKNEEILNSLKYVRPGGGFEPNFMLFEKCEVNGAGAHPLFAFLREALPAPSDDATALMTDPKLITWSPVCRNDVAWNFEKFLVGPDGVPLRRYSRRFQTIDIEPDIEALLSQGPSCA
Chain of Phospholipid hydroperoxide glutathione peroxidase GPX4 (Homo sapiens) (P36969 whole entry, looked up): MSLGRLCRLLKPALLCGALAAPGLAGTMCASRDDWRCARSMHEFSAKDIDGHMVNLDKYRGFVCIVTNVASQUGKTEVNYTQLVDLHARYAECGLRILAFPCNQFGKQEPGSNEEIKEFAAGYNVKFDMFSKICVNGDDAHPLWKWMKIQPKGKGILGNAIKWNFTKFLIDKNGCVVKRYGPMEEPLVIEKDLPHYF

Regarding `NC[C@@H]1O[C@@H](O[C@@H]2[C@@H](O[C@@H]3O[C@H](CO)[C@@H](O)[C@H]3O)[C@H](O)[C@@H](N)C[C@H]2N)[C@@H](N)[C@H](O)[C@H]1O`, the Potency entry in assay [1] and in assay [2] was “inactive” throughout. In addition, the outcome in assay [3] was “inactive [at 11.6 µM]”. Besides, in assay [4], the activity change, negative = thiol reactive was -13.5% [at 11.5 µM] (inactive). In addition, the activity, negative = inhibition in assay [5] was 0% [at 11.6 µM] (inactive). Besides, the redox activity (% of DA3003) in assay [6] was -8.2% [at 11.5 µM] (inactive).
As for `COc1c2cc(c(O)c1OC)CCCCC(O)CCc1ccc(O)c-2c1` (stereo not given), the Potency result in assay [1], in assay [2], in assay [3], in assay [4], in assay [5] and in assay [6] was “inactive” throughout.
With `C=C[C@@]1(C)CCC2=C([C@H]1OC(C)=O)[C@H](OC(C)=O)CC1[C@](C)(C(=O)OC)CC[C@H](OC(C)=O)[C@]21C` (stereo not given in full), the Potency entry in assay [1], in assay [2], in assay [3], in assay [4], in assay [5] and in assay [6] was “inactive” each time.
Turning to `COc1cc([C@H]2OC[C@](O)(Cc3ccc(O[C@@H]4O[C@H](CO)[C@@H](O)[C@H](O)[C@H]4O)c(OC)c3)[C@@H]2CO)ccc1O`, the Potency result in assay [1], in assay [2], in assay [3], in assay [4], in assay [5] and in assay [6] was “inactive” in each case.
With `C#CCCCn1cc(-c2cccc3c2N[C@@H](C)CC(=O)N3)cn1`, the Potency result in assay [1], in assay [2], in assay [3], in assay [4], in assay [5] and in assay [6] was “inactive” each time.
As for `C[C@@H]1O[C@@H](O[C@H]2[C@H](OC(=O)[C@]34CCC(C)(C)C[C@H]3C3=CCC5[C@@]6(C)CC[C@H](O[C@@H]7O[C@H](CO[C@@H]8OC[C@H](O)[C@H](O)[C@H]8O[C@@H]8OC[C@@H](O)[C@H](O)[C@H]8O)[C@@H](O)[C@H](O)[C@H]7O)C(C)(C)C6CC[C@@]5(C)[C@]3(C)C[C@H]4O)O[C@H](CO)[C@@H](O)[C@@H]2O)[C@H](O[C@@H]2O[C@H](CO)[C@@H](O)[C@H](O)[C@H]2O)[C@H](O)[C@H]1O[C@@H]1OC[C@@H](O)[C@H](O[C@@H]2OC[C@@H](O)[C@H](O)[C@H]2O)[C@H]1O` (stereo not given in full), the Potency entry in assay [1] and in assay [2] was “inactive” each time. For the same compound, in assay [3], the activity change, negative = inhibition was 2.11% [at 6.45 µM] (inactive). The activity change, negative = thiol reactive in assay [4] was 385% [at 6.41 µM] (inactive). Further, in assay [5], the activity, negative = inhibition is 3.87% [at 6.45 µM] (inactive). Also, the redox activity (% of DA3003) in assay [6] is 13.7% [at 6.41 µM] (inactive).
`CC(C)C1C(OC(=O)/C=C/c2ccccc2)CC2(C)OC2CCC2(C)OC2C1O` (stereo not given): the Potency result in assay [1], in assay [2], in assay [3], in assay [4], in assay [5] and in assay [6] was “inactive” each time.
Consider `CC(=O)NC1C(OC2CCC3(C)C(CCC4(C)C3CC=C3C5CC(C)(C)CCC5(C(=O)O)C(O)CC34C)C2(C)C)OC(CO)C(O)C1O` (stereo not given), for which the Potency result in assay [1], in assay [2], in assay [3], in assay [4], in assay [5] and in assay [6] was “inactive” each time.
Turning to `COCCN1CCC(C(=O)NO)(S(=O)(=O)c2ccc(Oc3ccc(OC(F)(F)F)cc3)cc2)CC1`, the Potency result in assay [1], in assay [2], in assay [3], in assay [4], in assay [5] and in assay [6] was “inactive” each time.
In the case of `CC(C)Oc1ccc(-c2nc(-c3cccc4c3CCC4NCCC(=O)O)no2)cc1C#N` (stereo not given), the Potency entry in assay [1], in assay [2], in assay [3], in assay [4], in assay [5] and in assay [6] was “inactive” in each case.
For the compound `CC[C@H](NC(=O)c1c(O)c(-c2ccccc2)nc2ccccc12)c1ccccc1`, the Potency entry in assay [1], in assay [2], in assay [3], in assay [5] and in assay [6] was “inactive” throughout. Moreover, the Potency in assay [4] was 2.67 µM (active).
Take `CC(=O)c1[nH]cc(CCC(=O)O)c1CC(=O)O`: the Potency result in assay [1], in assay [2], in assay [3], in assay [4], in assay [5] and in assay [6] was “inactive” throughout.
`CC(O)C1NC(=O)C2CCCN2C1=O` (stereo not given): the Potency entry in assay [1], in assay [2], in assay [3], in assay [4], in assay [5] and in assay [6] was “inactive” in each case.
With `C/C=C/C=C/C(=O)OC1CC/C=C/C(O)C(O)C(CCC)OC1=O` (stereo not given), the Potency entry in assay [1], in assay [2], in assay [3], in assay [4], in assay [5] and in assay [6] was “inactive” throughout.
As for `C[C@H]1/C=C/C=C/C=C/C=C/C=C/[C@@H](O)[C@H](C(=O)O)[C@H](O)C[C@H](O)CCC[C@H](O)C[C@H](O)C[C@H](O)[C@@H](C)C(=O)O[C@@H]1C`, the Potency entry in assay [1], in assay [2], in assay [3], in assay [4], in assay [5] and in assay [6] was “inactive” in each case.
Consider `Cc1cc(-n2c(=O)[nH]c(=O)n(C)c2=O)ccc1Oc1ccc(SC(F)(F)F)cc1`, for which the Potency entry in assay [1], in assay [3], in assay [4], in assay [5] and in assay [6] was “inactive” in each case. Also, in assay [2], the Potency entry was “inactive and 15.8 µM (active)”.
With `C/C=C(\C)C(=O)OC1CC2C(CC=C3CC(OC4CC(OC)C(OC5CC(OC)C(OC6CC(OC)C(OC7CC(OC)C(OC8CC(OC)C(OC9OC(CO)C(O)C(O)C9O)C(C)O8)C(C)O7)C(C)O6)C(C)O5)C(C)O4)CCC32C)C2(O)CCC(C(C)=O)C12C` (stereo not given), the Potency entry in assay [1] and in assay [2] was “inactive” in each case. Moreover, the activity change, negative = inhibition in assay [3] was 2.55% [at 11.6 µM] (inactive). In assay [4], the activity change, negative = thiol reactive was 7.96% [at 11.5 µM] (inactive). In addition, the activity, negative = inhibition in assay [5] is 4.2% [at 11.6 µM] (inactive). For the same compound, the redox activity (% of DA3003) in assay [6] is 12.2% [at 11.5 µM] (inactive).
Turning to `C=C1CCC2[C@](C)(CO)CCC[C@@]2(C)[C@@H]1CCC1=CCOC1=O` (stereo not given in full), the Potency result in assay [1], in assay [2], in assay [3], in assay [4], in assay [5] and in assay [6] was “inactive” in each case.
`CC1OC(OC2CCC3(C)C(CCC4(C)C3C=CC35OCC6(CCC(C)(C)CC63)CCC45C)C2(C)CO)C(OC2OC(CO)C(O)C(O)C2O)C(O)C1OC1OC(CO)C(O)C(O)C1O` (stereo not given): the Potency entry in assay [1] and in assay [2] was “inactive” throughout. Moreover, the activity change, negative = inhibition in assay [3] was 1.11% [at 11.6 µM] (inactive). In assay [4], the activity change, negative = thiol reactive was 34% [at 11.5 µM] (inactive). Moreover, in assay [5], the activity, negative = inhibition is 3.75% [at 11.6 µM] (inactive). Also, in assay [6], the redox activity (% of DA3003) is 12.4% [at 11.5 µM] (inactive).
Regarding `CC1=C(CCC(C)O[C@@H]2O[C@H](CO)[C@@H](O)[C@H](O)[C@H]2O)C(C)(C)CC(O)C1` (stereo not given in full), the Potency result in assay [1], in assay [2], in assay [3], in assay [5] and in assay [6] was “inactive” in each case. Moreover, the Potency in assay [4] was 5.85 µM (active).
